Hits are enriched below; roughly 11% of the tested compounds scored in any of these assays.
USP28 inh: inhibitors of human USP28 deubiquitinase; Ubiquitin carboxyl-terminal hydrolase 28 (Homo sapiens), Q96RU2; purified USP28, Ub-rhodamine cleavage fluorescence, 30 min; inhibition, % at 25 µM; hit rate 3% among 47,000; AID 1645857, 2021
USP30 block: inhibitors of human USP30 deubiquitinase; purified USP30, Ub-rhodamine cleavage fluorescence; inhibition, % at 25 µM; hit rate 5.3% among 47,000; AID 1645860, 2021
Target sequence (Q70CQ3 whole entry, looked up): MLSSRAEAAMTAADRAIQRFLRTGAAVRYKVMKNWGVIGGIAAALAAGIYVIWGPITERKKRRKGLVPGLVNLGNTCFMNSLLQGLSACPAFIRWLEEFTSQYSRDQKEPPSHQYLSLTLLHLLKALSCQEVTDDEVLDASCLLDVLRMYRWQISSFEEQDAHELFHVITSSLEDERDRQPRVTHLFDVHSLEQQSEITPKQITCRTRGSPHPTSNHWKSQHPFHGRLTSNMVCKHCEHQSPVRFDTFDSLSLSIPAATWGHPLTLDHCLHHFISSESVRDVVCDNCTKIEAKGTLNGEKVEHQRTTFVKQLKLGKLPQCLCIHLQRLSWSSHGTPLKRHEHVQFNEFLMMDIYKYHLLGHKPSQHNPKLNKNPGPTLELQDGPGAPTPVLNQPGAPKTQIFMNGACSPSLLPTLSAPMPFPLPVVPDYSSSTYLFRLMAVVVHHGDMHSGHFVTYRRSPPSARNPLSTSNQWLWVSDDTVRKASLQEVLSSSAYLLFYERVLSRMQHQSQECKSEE
USP17 block: inhibitors of human USP17 deubiquitinase. AID 1645855, 2021. purified USP17, Ub-rhodamine cleavage fluorescence, 3 h. hit rate 6.5% among 47,000. inhibition, % at 50 µM
Numbers without * were called inactive; i = inactive; . = no result shown. Cut-off read from the data, not from the text of the source: active = inhibition above about 30%; inactive = the rest.

SMILES | USP28 inh | USP30 block | USP17 block
COc1ccc(CCn2c(-c3ccc(C)cc3)nc3c(c(=O)c4ccccc4n3C)c2=O)cc1 | -7 | -28 | -13
CC(=O)c1cccc(NC(=O)c2ccc(OC3CSC3)cc2)c1 | 15 | 19 | 13
COc1ccc(-n2c(SCC(=O)N3CCCC3)nc3n[nH]c(C)c3c2=N)cc1 | -4 | -11 | 17
COc1cccc(NC(=O)Cn2c(=O)n(CCCC(=O)NCc3ccco3)c(=O)c3ccccc32)c1 | 15 | 7 | 44*
O=C(CSc1nc2c(cnn2-c2ccccc2)c(=O)[nH]1)Nc1ccc(Cl)cc1F | 15 | 30* | -26
O=C(c1nnn(Cc2ccc(Cl)cc2)c1-n1cccc1)N1CCSCC1 | 36* | 7 | 7
Cc1c(C(=O)NCc2ccco2)oc2c1/C(=N\O)CCC2 | 15 | 3 | 31*
NC(=O)N1CCCCCC1C1CCN(c2ncnc3ccsc23)CC1 (centres undefined) | 15 | 32* | 24
CC(C)c1ccc(NC(=O)C2C3C=CC4(O3)C2C(=O)N(CCCN2CCC(Cc3ccccc3)CC2)C4C(=O)NC2CCCCC2)cc1 (centres undefined) | 18 | 36* | 0
O=C(Cn1cnc(NC(=O)c2ccccc2)n1)Nc1ccccc1 | -10 | -29 | -21
O=C(NCc1ccccc1Cl)c1cccc2ncccc12 | -58 | -272 | -37
CC(=O)c1cccc(NC(=O)C(=O)c2cn(CC(=O)N3CCOCC3)c3ccccc23)c1 | -17 | -124 | -1
Cc1nc(-c2ccccc2)sc1C(=O)Nc1ccc2c(c1)OCCO2 | 50* | 17 | 11
Cc1nnc(NC(=O)C2CCN(C(=O)c3ccc(F)cc3)CC2)s1 | 15 | 4 | 16
CC(=O)N1CCC(c2cc(-c3ccc(C(=O)O)cc3)nc(C)n2)C1 (centres undefined) | 11 | 19 | 6
CC(=O)Nc1ccc(CN2CCN(c3cnn4c(C5CC5)nnc4c3)CC2)cc1 | 10 | 33* | 10
CCOc1ccc(C(C)=O)cc1N1C(=O)C2C3C=CC(C3=C(c3ccccc3)c3ccccc3)C2C1=O (centres undefined) | 6 | -13 | 0
Cc1noc(C)c1CC(=O)N1CCC(Nc2cccnc2)C1 (centres undefined) | -25 | -87 | -17
O=C(O)c1c(CNCc2ccco2)c2ccccc2n1Cc1ccccc1F | -4 | -14 | -14
Clc1cccc(CN2CC(c3nc(-c4cccnc4)no3)C2)c1 | . | . | -14
O=C(CC1N=C(N2CCN(c3ccccc3)CC2)NC1=O)Nc1ccc(Cl)cc1 (centres undefined) | 0 | 2 | 0
Cn1nc(-c2nc(-c3ccc(F)cc3)no2)c2c1CCN(C(=O)C1CCCO1)C2 (centres undefined) | 1 | 6 | 5
CCc1cccc(NC(=O)Cn2c(=O)nc(N3CCCCC3)c3ccccc32)c1 | 8 | 9 | 43*
COc1ccc(N(CC(=O)N2CCc3ccccc32)S(=O)(=O)c2ccccc2F)cc1 | 10 | -4 | -1
CC1CCC(NC(=O)C2(C)Cc3ccccc3C(=O)N2C2CCCCC2)CC1 (centres undefined) | 9 | 30* | 14
SMILES | USP28 inh | USP30 block | USP17 block
Cc1ccc(N(C)S(=O)(=O)c2cccc(C(=O)OCC(=O)c3ccc(-c4ccccc4)cc3)c2)cc1 | -58 | -189 | -11
COc1ccc2c(c1)CCc1c-2n[nH]c1-c1nc(-c2ccccn2)no1 | -28 | -58 | 33*
Cc1cc(N2CCOCC2)nc2ccc(NC(=O)CCC(=O)NCc3ccc(F)cc3)cc12 | -7 | -2 | 4
COc1ccc(/C=C/C(=O)Nc2c3c(nc4c2CCC4)CCCC3)cc1 | 7 | 61* | 38*
COc1ccc(-c2cc(-c3nnc(CSc4nc5ccccc5n4C)o3)c3ccccc3n2)cc1OC | 17 | 0 | 58*
Cc1cc(=O)n(CC(=O)Nc2ccccc2)c(Nc2ccc(C)c(C)c2)n1 | -7 | 8 | 1
CC(C)(C)NC(=O)c1ccc(-n2cc(CNC(=O)C3CC3)cn2)cc1 | -5 | -5 | -10
CCn1c(=O)c(-c2ccc(C(=O)NCc3ccc(OC)cc3OC)cc2)nc2cccnc21 | 11 | -2 | -6
COc1cccc(-n2ccn3cc(-c4ccc5c(c4)OCO5)nc3c2=O)c1 | -76 | -405 | .
COCCCN1C(=O)C(CC(=O)Nc2ccc(C)c(Cl)c2)n2c1nc1ccccc12 (centres undefined) | 1 | -9 | 5
O=C(Nc1ccccc1F)C(=O)c1cn(CC(=O)N2CCCCC2)c2ccccc12 | -19 | -25 | -11
CCn1c(SCC(=O)Nc2ccc(C)cc2)nnc1-c1cnccn1 | -1 | -12 | -1
NC(=O)c1ccc2c(c1)nc1n2CCN(Cc2ccco2)C1 | -20 | -71 | -6
Cc1ccc(CN2C[C@@H]3c4nc(N5CCCC5)ncc4CS(=O)(=O)[C@@H]3C2)cc1 | -20 | -80 | -22
Cc1nn(-c2ccccc2)c(C)c1NC(=O)c1cnn(Cc2ccccc2)c1 | 31* | 17 | 17
CCn1c(CC(=O)Nc2ccccc2)nnc1SCC(=O)c1ccccc1 | 6 | 12 | 7
c1ccc2c(N3CCCC3)nnc(-c3nc(C4CC4)no3)c2c1 | 28 | 13 | -2
O=C(CSc1nnc2n1CCN2c1ccccc1)Nc1ccc(OC(F)(F)F)cc1 | 9 | 29 | 24
COC(=O)c1ccc(C2CC(=O)Nc3c2sc(C(=O)O)c3-c2ccc(OC)cc2)cc1 (centres undefined) | 13 | 34* | 11
CCN1C(=O)COc2cc(-c3noc(C(=O)NCc4ccccc4)n3)ccc21 | 8 | 15 | 17
Fc1ccc(Cc2nnc(C3(c4ccccc4)CCOCC3)o2)cc1 | 13 | 16 | 9
Cc1ccc(CNC(=O)c2nc(-c3ccncc3)no2)cc1 | -7 | -5 | 0
O=C1CCSc2ccccc2N1Cc1ccc([N+](=O)[O-])cc1 | 29 | 33* | 1
O=C(CCc1c[nH]c2ccccc12)N1CCN(C(=O)c2ccncc2)CC1 | -3 | 4 | -2
COc1ccc(CNC(=O)CN2C(=O)CC(c3ccccc3)=Nc3ccccc32)cc1 | -3 | 0 | 83*
SMILES | USP28 inh | USP30 block | USP17 block
O=C(NCCN1CCOCC1)c1ccc2c(c1)ncn2-c1ccc(F)c(F)c1 | 2 | -7 | 0
CC(C)NC(=O)CN1CCC2(CC1)Nc1cc(Cl)ccc1C1=NCCN12 | -6 | -6 | 1
COc1cc(NC(=O)Cc2csc(NC(=O)c3ccc(=O)[nH]c3)n2)cc(OC)c1OC | -9 | -57 | 4
COc1ccc(CNc2c(S(=O)(=O)c3ccccc3)cnc3ccccc23)cc1 | 6 | 35* | 11
CCOC(=O)c1ccc(N2C(=O)C(C)S(=O)(=O)C2c2ccccc2)cc1 (centres undefined) | 12 | -15 | 0
CCOC(=O)c1cc(-c2ccccc2)on1 | 16 | 23 | 11
CC(=O)N1CC2(CCN(C(=O)c3ccccn3)CC2)Nc2ccccc21 | 0 | -7 | 0

Assay outcomes: PubChem, Buhrlage Lab, Dana-Farber Cancer Institute and Novartis Institutes for BioMedical Research (Cambridge, Mass)
